Reference: PubChem BioAssay (NCI)
Compounds without any hit were thinned out: in the full panel of roughly 83,000, 20% have a hit.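 Percent growth is the endpoint: 0 to 100 indicates growth inhibition (40 means 60% inhibition), 0 means no net growth, and negative values indicate cell death.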 Unmarked numbers belong to inactive results. Activity calls are given as the source filed them. How the source made its calls: active means growth percent below 10; inactive means the rest.

What was measured:
Test in all cases: NCI-60 one-dose screen, 48 h (100 = growth as untreated, 0 = no growth, -100 = all killed)
Settings in all cases: 10 µM unless noted
SR leukemia = test system: SR leukemia
RPMI-8226 leukemia = test system: RPMI-8226 leukemia
OVCAR-8 ovarian = test system: OVCAR-8 ovarian
OVCAR-5 ovarian = test system: OVCAR-5 ovarian
OVCAR-4 ovarian = test system: OVCAR-4 ovarian
SK-OV-3 ovarian = test system: SK-OV-3 ovarian
IGROV1 ovarian = test system: IGROV1 ovarian
OVCAR-3 ovarian = test system: OVCAR-3 ovarian
HS 578T breast = test system: HS 578T breast
NCI/ADR-RES ovarian = test system: NCI/ADR-RES ovarian

SMILES	growth (SR leukemia)	growth (RPMI-8226 leukemia)	growth (OVCAR-8 ovarian)	growth (OVCAR-5 ovarian)	growth (OVCAR-4 ovarian)	growth (SK-OV-3 ovarian)	growth (IGROV1 ovarian)	growth (OVCAR-3 ovarian)	growth (HS 578T breast)	growth (NCI/ADR-RES ovarian)
O=C1COCCN1c1ccc(Nc2nc(Cl)nc(OCc3cn(Cc4ccccc4)nn3)n2)cc1	8.29% (active)	67.9%	79.6%	105%	83%	88.8%	62.6%	89.4%	85.3%	101%
C#Cc1cccc(Nc2ncnc3ccc(-c4cnc(N)nc4)cc23)c1	40.6%	22.8%	49.6%	23.1%	46.1%	-2.3% (active)	-26.3% (active)	24.1%	-7.24% (active)	49.8%
Cc1cc(N)c2cc(NC(=O)/C=C\c3ccccc3Cl)ccc2n1	7.11% (active)	-70.9% (active)	-41.9% (active)	-95.4% (active)	-64.1% (active)	-96.4% (active)	-67.5% (active)	-90.2% (active)	-72.3% (active)	48.9%
CN1CCN(c2ccc(NC(=O)c3cncnc3Nc3ccc(OCc4ccccn4)c(Cl)c3)cc2)CC1	4.59% (active)	23.3%	15.2%	46.4%	61.8%	99.4%	79.4%	70.6%	67.4%	70.5%
CCN(CC)CCCN1C(=O)c2c(c(C)c3c(oc4cc(O)ccc43)c2C)C1=O	8.28% (active)	-30% (active)	-39.4% (active)	-77.2% (active)	-50.2% (active)	105%	-74.5% (active)	118%	101%	-40.4% (active)
N#Cc1cnc(NCCc2ccncc2)nc1-n1cnc2ccccc21	35.4%	65.3%	54%	66.9%	74.2%	25.5%	29.1%	76.7%	72.1%	64.9%
N#Cc1nc(-c2ccccc2)oc1S(=O)(=O)N1CCOCC1	1.09% (active)	76.5%	59.8%	103%	84.2%	103%	88.5%	15%	107%	98.7%
CN(C)CCNC(=O)c1cccc(-c2cnc3ccc(-c4ccc5c(c4)OCO5)nn23)c1	-2.23% (active)	75.8%	88.6%	89.3%	67.2%	61.1%	30.6%	76.9%	80.1%	85.8%
Nc1ncnc2c1N=C(c1ccc3c(c1)OCO3)CC(c1ccc([N+](=O)[O-])cc1)N2 (stereo not given)	45.6%	46.2%	87.3%	75.8%	99%	86%	3.46% (active)	103%	74%	82%
COc1ccc(/C(C)=C(/c2ccc(OCCCN(C)C)cc2)c2ccc(OC(=O)Cc3ccccc3)cc2)cc1	-0.597% (active)	48.1%	87.6%	85.2%	87.9%	73.4%	95%	81.2%	56.5%	85.1%
CC(C)c1ccc(COCc2cc(CN3CCCC3)c(O)c3ncccc23)cc1	-6.27% (active)	-21.4% (active)	-10.8% (active)	32.8%	-6.36% (active)	-16.4% (active)	9.42% (active)	-34.2% (active)	41.6%	-51.2% (active)
CC/C(=C(/c1ccc(Cl)cc1)c1ccc(OCCN2CCCC2)cc1)c1ccc(OC)cc1	-16.1% (active)	12.2%	69.4%	72.9%	72.6%	101%	81.8%	78.7%	100%	66.7%
COc1ccc(C(=O)Nc2ncc(Cc3ccc(F)cc3)s2)cc1	11.1%	15.9%	27.6%	29.6%	48.9%	44.6%	18.3%	-22.2% (active)	31.7%	7.08% (active)
CN1CCN(Cc2ccc3c(NNC(=O)c4ccccc4)nc4cc(F)ccc4n23)CC1	7.6% (active)	26.4%	17.6%	59.2%	24.1%	37.1%	21.7%	38.9%	70.6%	8.77% (active)
CN(C)c1ccc(/C=C/C(=O)c2ccc(-n3cc(CN4CCN(c5cc6c(cc5F)c(=O)c(C(=O)O)cn6C5CC5)CC4)nn3)cc2)cc1	7.11% (active)	-24.6% (active)	23.3%	84.2%	93.1%	71.6%	39.6%	46.6%	57.4%	92.1%
COc1ccc2c(O)c(/C=C3\N=Nc4ncccc43)oc2c1C[C@H]1CCNC[C@H]1F	-40.2% (active)	9.58% (active)	5.11% (active)	16%	2.83% (active)	21%	2.29% (active)	1.29% (active)	-6.5% (active)	31.3%
O=C(CSc1nc(-c2ccccc2)[nH]c1S(=O)(=O)c1ccccc1)NC1CC1	92.1%	90.1%	97.2%	109%	95%	13.4%	107%	102%	99.2%	83.1%
COc1cc2c(c(OC)c1OC)CCC(c1cccc(C(=O)Nc3cccc(Br)c3)c1)O2 (stereo not given)	35.6%	50%	81.1%	81.3%	55%	78%	81.8%	74.7%	66.7%	79.6%
CC(C)=NNc1ccccn1	32%	70.3%	29%	54.4%	12%	26.2%	63.2%	18.8%	79.5%	33.5%
COC1=CC(c2ccc[nH]2)=N/C1=C\c1[nH]c(C)c(C(=O)OCc2ccccc2)c1C	9.69% (active)	-18% (active)	-26.6% (active)	-38.5% (active)	-36.5% (active)	7.66% (active)	-33.1% (active)	-66% (active)	-37% (active)	0.894% (active)
O=C(Cn1c(=O)sc2nc3ccccc3nc21)Nc1ncc(Cc2cccc(Cl)c2Cl)s1	101%	97.5%	97%	101%	102%	95.1%	81.3%	111%	90.2%	89.6%
